Results: PubChem BioAssay (NCI)
The panel holds about 83,000 compounds, 20% with a hit somewhere; the sample as a whole holds those more often.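 48-hour exposure, single concentration, 96-well plates; percent growth endpoint where 0 means no net growth. Active: below 10.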 Values without a mark were called inactive. Calls of active or inactive are those of the source.

Each molecule was assayed on HL-60(TB) leukemia (assay: NCI-60 one-dose screen, 48 h (100 = growth as untreated, 0 = no growth, -100 = all killed)). Details: 10 µM unless noted.

In order of rising growth:
1. Cc1ccc(NS(=O)(=O)c2ccc3c(c2)C2OCCC2C(c2ccc(C(=O)C(C)C)cc2)N3)cc1C (stereo not given)  20.4%
2. Cc1cc(N2CCCCCC2)nc(N2CCN(CC(=O)Nc3ccc4c(ccn4Cc4ccccc4)c3)CC2)n1  23.4%
3. CCC(C)Oc1cc(/C=N/NC(=O)c2cnn3c2NC(c2ccccc2)C3)ccc1OC (stereo not given)  32.2%
4. Cc1cc(Br)c2nsnc2c1[N+](=O)[O-]  37.7%
5. Cn1c(C(N)=O)cc2c1-c1nc(Nc3ccccc3)ncc1CCC2  40.6%
6. O=C(/C=C/c1ccccc1)c1ccc(Nc2nc(Nc3ccc(F)cc3)nc(Nc3ccc(Cl)cc3)n2)cc1  43.9%
7. CCC(c1ccc(OC)cc1)C(CC)c1ccc(O)c(CN2CCCCC2)c1 (stereo not given)  52.6%
8. COc1cc(CCC[P+](c2ccccc2)(c2ccccc2)c2ccccc2)c(OC)c(OC)c1OC  65.7%
9. CCN(CC)CCNC(=O)c1ccc(-c2nc3ccc4[nH]ncc4c3c3c2CCCC3)cc1  67.9%
10. C[C@H]1[C@@H]2[C@H]3CC[C@@H]4[C@@]5(C)Cc6c([nH]c7ccccc67)C(C)(C)[C@@H]5CC[C@@]4(C)[C@]3(C)CC[C@]23CO[C@]1(C)[C@@H](C(=O)/C=C/c1ccccn1)C3  72.4%
11. COc1ccc2cc(C(C)C(=O)Nc3ccc(-c4n[nH]c(=S)n4C4CCCCC4)cc3)ccc2c1 (stereo not given)  73.6%
12. CC(C)(C)CC(C)(C)Nc1c(-c2ccc3c(c2)OCO3)nc2cnccn12  77.8%
13. O=[N+]([O-])c1ccc(Oc2ccc(-c3ccccc3)cc2)cc1  78.7%
14. CCN1C(=O)N(CC)C2C1NC(=S)N2/N=C/c1ccc(C(F)(F)F)cc1 (stereo not given)  78.8%
15. CC1=NN(c2nc(-c3ccc(Cl)cc3)c(C#N)c(N3CCOCC3)n2)C(=O)C1  81.8%
16. CCOC(=O)C1CCNC(=O)C1=O (stereo not given)  86%
17. CC1(c2ccccc2Cl)NC(=O)NC1=O (stereo not given)  87.8%
18. NS(=O)(=O)c1ccc(-c2cc(-c3nnc(SCC(=O)Nc4ccc(C(=O)/C=C/c5ccc(Cl)cc5)cc4)n3-c3ccccc3)c3ccccc3n2)cc1  92.2%
19. CN1COc2ccc3ccccc3c2C1  93.2%
20. COc1ccc2nc(NC(=O)/C(=C/c3cc(OC)c(OC)c(OC)c3)c3ccc(OC)c(OC)c3)sc2c1  94.5%
21. COc1cc(C(N)=O)cc(OC)c1OC  96.6%
22. Cc1cc(C#Cc2ccc(C(C)(C)C)cc2)ccc1-n1c(/C=C/c2c(Cl)cccc2Cl)nc2ccccc2c1=O  99.6%
23. N=c1c2c(-c3ccccc3)c(-c3ccccc3)oc2ncn1NC(=O)c1cccnc1  99.7%
24. CSC1=NCCCC1  99.8%
25. Clc1ccc(Oc2ccc(Nc3ncnc4onc(-c5ccccc5)c34)cc2)c(Cl)c1  100%
26. CC(=O)Oc1cc(C)c(OC(C)=O)c(C)c1C  101%
27. N#CC1=C(N)Oc2c(c(N)nn2-c2ccccc2)C1c1ccc(Cl)cc1 (stereo not given)  110%
28. CC(C)(N)CO[C@H]1C[C@H]2CC[C@@]1(C)C2(C)C  111%
29. CC1=NN(c2ccccc2Cl)C(=O)/C1=C\c1cn(S(=O)(=O)c2ccc(C)cc2)c2ccccc12  114%
30. CC(C)(C)CC(N)=O  120%

With `COc1cccc(CC(C)=C(c2ccc(OCCN3CCCCC3)cc2)c2ccc(OCCN3CCCCC3)cc2)c1` the growth was -57.5% (active).
For `S=C(Sc1ccc(Cl)cc1)Sc1ccc(Cl)cc1`, the growth was -63.7% (active).
In the case of `O=C(Nc1cccc(-n2cc(-c3ccncc3)c(-c3ccc(Cl)c(O)c3)n2)c1)Nc1ccc(Cl)c(C(F)(F)F)c1`, the growth is reported as -11.2% (active).
With `COc1cc(C(=O)N/N=C/c2ccc(N(C)C)cc2)cc(OC)c1OC` the growth was -20% (active).
With `COc1ccc2cn3c4ccc(O)cc4[nH]c(=O)c3c2c1` the growth was -7.42% (active).
In the case of `Cc1nc(Sc2nc3ccc([N+](=O)[O-])cc3s2)sc1C`, the growth is reported as -41.7% (active).
With `CSC1SCC2C(=O)N(C)C(C(C)C)C(=O)OCC(NC(=O)c3cnc4ccccc4n3)C(=O)NC(C)C(=O)N(C)C1C(=O)N(C)C(C(C)C)C(=O)OCC(NC(=O)c1cnc3ccccc3n1)C(=O)NC(C)C(=O)N2C` (stereo not given) the growth was -51.1% (active).
With `O=C1/C(=C/c2cccc(F)c2)CN(C(=O)C(Cl)Cl)C/C1=C\c1cccc(F)c1` the growth was -41.6% (active).
For `COc1ccc(-c2cnc(-c3ccncc3-c3cccc(OC)c3)o2)cc1`, the growth was 0.0287% (active).
With `Cc1cc(N/N=C/c2nc(-c3ccc(Cl)cc3)oc2C)c2cc(Cl)ccc2n1` the growth was 8.08% (active).
